In PubChem BioAssay AID720554 (ICCB-Longwood Screening Facility, Harvard Medical School, 2013):
About 45 (0.4%) of roughly 12,000 compounds were called active. Rule as the data show it: active = inhibition mostly above about 83% (no sharp cut-off); inactive = mostly below about 52%. The sample as a whole holds a higher share of actives than the screen did.

What was measured:
[1] = BmaI1 acyl-homoserine lactone synthase inhibition – biochemical, fluorescence intensity, with counterscreen (AID 720554); settings: BmaI1 enzyme assay, measured here: counterscreen fluorescence % control, concentration not given here
[2] = tested on: acyl-homoserine lactone synthase BmaI1 (Burkholderia mallei ATCC 23344); experiment: as above; settings: BmaI1 enzyme assay, stronger effect = higher value, concentration not given here

O=C(CN1CCN(S(=O)(=O)Cc2ccccc2)CC1)Nc1ccc2[nH]c(=O)[nH]c2c1
inhibition [1]: 15.5% | inhibition [2]: 35.5% (inactive)

O=C(O)CCN(Cc1ccccc1)S(=O)(=O)c1cccs1
inhibition [1]: 1.5% | inhibition [2]: 11% (inactive)

Cc1nc(N2CCCCC2)sc1C1Sc2ccccc2NC1=O (stereo not drawn)
inhibition [1]: -5% | inhibition [2]: -2.5% (inactive)

NCCCOC1CCCCC1
inhibition [1]: 11% | inhibition [2]: 16.5% (inactive)

COC(=O)C1=C(C)NC(C)=C(C(=O)OC)C1C(=O)OCC(=O)Nc1cccc2nsnc12
inhibition [1]: -2% | inhibition [2]: -15% (inactive)

Oc1c(C(Nc2ccccn2)c2cccnc2)ccc2cccnc12 (stereo not drawn)
inhibition [1]: -15% | inhibition [2]: 14% (inactive)

Sc1ccc2c(c1)OCCCO2
inhibition [1]: 3.5% | inhibition [2]: 38% (inactive)

Cc1ccc(Cl)cc1N1CCN(Cn2sc3ccccc3c2=O)CC1
inhibition [1]: 8.5% | inhibition [2]: 77% (inactive)

CN1/C(=C2\C=NN(C)P2(=O)Nc2ccccc2)C(C)(C)c2ccccc21 (stereo not drawn)
inhibition [1]: 5% | inhibition [2]: 14.5% (inactive)

COc1ccc2c(CN3CC=C(c4ccccc4)CC3)cc(=O)oc2c1
inhibition [1]: 8% | inhibition [2]: 4.5% (inactive)

Cc1cc(C(=O)Cn2cc(C(F)(F)F)ccc2=O)c(C)n1Cc1ccco1
inhibition [1]: 1% | inhibition [2]: 3% (inactive)

NC(=S)Cc1nc2ccccc2[nH]1
inhibition [1]: 27% | inhibition [2]: 98% (active)

Cn1c(=S)[nH]c2ccccc21
inhibition [1]: 5% | inhibition [2]: 51.5% (inactive)

Cc1csc(=O)n1CN1CCN(C(=O)C2COc3ccccc3O2)CC1 (stereo not drawn)
inhibition [1]: 7.5% | inhibition [2]: 17.5% (inactive)

Cc1ccc(-c2csc(NC(=O)C3(c4ccccc4)CC3)n2)s1
inhibition [1]: 20% | inhibition [2]: 20% (inactive)

Oc1ccc(/C=N/n2c(-c3ccco3)csc2=Nc2ccc(F)cc2F)c(O)c1
inhibition [1]: 19% | inhibition [2]: 34% (inactive)

Cc1ccc(SCC(=O)NC(=O)C(C)C)cc1C
inhibition [1]: 8% | inhibition [2]: 14.5% (inactive)

Cc1ccccc1N1C(=O)Cc2ccccc2C1=O
inhibition [1]: 2% | inhibition [2]: 16.5% (inactive)

O=c1[nH]nc(-c2ccco2)o1
inhibition [1]: -7% | inhibition [2]: 96% (active)

Cn1c(N)c(C(=O)CSc2nc3sc4c(c3c(=O)n2Cc2ccco2)CCCC4)c(=O)[nH]c1=O
inhibition [1]: 5% | inhibition [2]: 12.5% (inactive)

c1ccc(NNC2=NCCCCC2)nc1
inhibition [1]: 4.5% | inhibition [2]: 85% (active)

O=C(CCc1nc2ccccc2c(=O)[nH]1)Nc1ccccc1C(=O)NC1CC1
inhibition [1]: 5.5% | inhibition [2]: 13.5% (inactive)

COC(=O)C1=NC=CN2CCS(=O)(=O)N=C12
inhibition [1]: 9.5% | inhibition [2]: 7% (inactive)

CN1CCN(C(c2ccccn2)c2c(-c3ccccc3)n(O)c3ccccc23)CC1 (stereo not drawn)
inhibition [1]: 17% | inhibition [2]: 105% (active)

CCOC(=O)C1CCN(Cn2c(=S)oc3ccc(S(=O)(=O)CC)cc32)CC1
inhibition [1]: -4% | inhibition [2]: 5% (inactive)

CN1/C(=C2\C=NN(C)P2(=S)N2CCCC2)C(C)(C)c2ccccc21 (stereo not drawn)
inhibition [1]: 10% | inhibition [2]: 15% (inactive)

Cc1cc(C(=O)Cn2cnc3sccc3c2=O)c(C)n1C1CC1
inhibition [1]: 8.5% | inhibition [2]: 16.5% (inactive)

CC(Sc1ccccc1F)C(=O)Nc1ccc(S(N)(=O)=O)cc1 (stereo not drawn)
inhibition [1]: 1% | inhibition [2]: 9.5% (inactive)

Cc1nc2ccc(NC(=O)C3CCCC3)cc2s1
inhibition [1]: 12.5% | inhibition [2]: 14% (inactive)

Cc1cc(C)nc(SC2=C(Nc3ccc(O)cc3)C(=O)N(Cc3ccccc3)C2=O)n1
inhibition [1]: 26.5% | inhibition [2]: 86.5% (active)

NC(=O)C1CCN(Cc2cc(=O)oc3cc(O)ccc23)CC1
inhibition [1]: -4.5% | inhibition [2]: 5.5% (inactive)

Cn1cccc1C(=O)Nc1ccc2c(c1)nc1n2CCCCC1
inhibition [1]: 27% | inhibition [2]: 18% (inactive)

CCN(C(=O)CSc1nnc(-c2ccccc2)c(-c2ccccc2)n1)C1CCS(=O)(=O)C1 (stereo not drawn)
inhibition [1]: -2.5% | inhibition [2]: 6% (inactive)

CCN(CC)S(=O)(=O)c1ccc2c(c1)nc(CCC(=O)N1CCN(c3ccccc3)CC1)n2CC
inhibition [1]: 10.5% | inhibition [2]: 17% (inactive)

FC(F)(F)c1nc(NNC(=S)NCC2CCCO2)c2ccccc2n1 (stereo not drawn)
inhibition [1]: 25% | inhibition [2]: 100% (active)

CCN(CC)S(=O)(=O)c1ccc2c(c1)CCCN2
inhibition [1]: -4% | inhibition [2]: 18% (inactive)

COc1ccc(N(C)S(=O)(=O)c2cccc(C(=O)Nc3ccc(N4CCN(C)CC4)cc3C)c2)cc1
inhibition [1]: 11.5% | inhibition [2]: 9% (inactive)

CCn1c(Cn2cc(S(=O)(=O)N3CCCC3)ccc2=O)nc2cc(S(=O)(=O)N(C)C)ccc21
inhibition [1]: 1% | inhibition [2]: 8.5% (inactive)

Cc1cc(C)n(-c2ccc(C(=O)OCC(=O)NCC3CCCO3)cc2)n1 (stereo not drawn)
inhibition [1]: 9% | inhibition [2]: 8% (inactive)

COc1cccc(N=C2NNC(C)=C(C(=O)N(C)C)S2)c1
inhibition [1]: 13.5% | inhibition [2]: 88.5% (active)

S=C(c1ccc(-c2ccccc2)o1)N1CCN(c2ccccc2)CC1
inhibition [1]: 13.5% | inhibition [2]: 97.5% (active)

CCOc1ccccc1NC(=O)CSc1nc(O)cc(=O)n1C1CCCC1
inhibition [1]: 5.5% | inhibition [2]: 7.5% (inactive)

COc1ccccc1/C=N/OCC(=O)NCc1ccc2c(c1)OCO2
inhibition [1]: 3.5% | inhibition [2]: 16.5% (inactive)

O=C(OC(c1ccccc1)c1ccccc1)c1ccncc1
inhibition [1]: 14% | inhibition [2]: 14% (inactive)

CN1/C(=C\C=N\NC(N)=S)C(C)(C)c2ccccc21
inhibition [1]: 29% | inhibition [2]: 85% (active)

CC1(C)CC(NCc2cc(Cl)c3c(c2)OCCCO3)CC(C)(C)N1
inhibition [1]: 4.5% | inhibition [2]: 10% (inactive)

COc1ccccc1C(=O)CSc1cccc[n+]1[O-]
inhibition [1]: 10% | inhibition [2]: 57% (inactive)

CC(=O)Nc1ccc(/C=N/n2cc(-c3ccccc3)[nH]c2=S)cc1
inhibition [1]: 13.5% | inhibition [2]: 90% (active)

COC(=O)COc1ccc2ccc(=O)oc2c1
inhibition [1]: -9.5% | inhibition [2]: -8% (inactive)

CC(C)c1nc(C#N)c(NCc2cccnc2)o1
inhibition [1]: 16.5% | inhibition [2]: 31% (inactive)

Nc1nc(N)c2nc(-c3ccccc3)c(N)nc2n1
inhibition [1]: 21% | inhibition [2]: 5% (inactive)

CCC(C)N=C1NC(=O)C(CC(=O)NCc2ccccc2)S1 (stereo not drawn)
inhibition [1]: 8.5% | inhibition [2]: 10.5% (inactive)

O=C(O)c1sc2sccc2c1Cl
inhibition [1]: -1.5% | inhibition [2]: 8.5% (inactive)

CC(C)CNCC(=O)Nc1ccc(S(N)(=O)=O)cc1
inhibition [1]: -1.5% | inhibition [2]: 6.5% (inactive)

NNc1nc(-c2ccccc2)c2cc(Br)ccc2n1
inhibition [1]: 16.5% | inhibition [2]: 91% (active)

CCn1c(C)nc2cc(C#N)ccc21
inhibition [1]: 6% | inhibition [2]: 8% (inactive)

O=C1c2ccccc2S(=O)(=O)N1Cc1cc(=O)[nH]c(=O)[nH]1
inhibition [1]: -2.5% | inhibition [2]: -1% (inactive)

COC(=O)c1cnc(N)s1
inhibition [1]: 5% | inhibition [2]: 17% (inactive)

COC(=O)c1c(C)oc(C)c(C(=O)OC)c1=O
inhibition [1]: 2.5% | inhibition [2]: 1.5% (inactive)

CCN(CC)c1ccc(N=CN2CCOCC2)cc1
inhibition [1]: -31% | inhibition [2]: 53% (inactive)

N#Cc1c(N)sn(-c2ccccc2)c1=S
inhibition [1]: 11.5% | inhibition [2]: 102% (active)

CN(C)C(CNC(=O)c1ccc2ncsc2c1)c1cccs1 (stereo not drawn)
inhibition [1]: 13% | inhibition [2]: 18% (inactive)

c1ccc(CNC2=NCCCCC2)nc1
inhibition [1]: -13% | inhibition [2]: -8.5% (inactive)

CCCn1c(CCC(=O)N(C)c2ccccc2)nc2cc(S(=O)(=O)N3CCCC3)ccc21
inhibition [1]: -2.5% | inhibition [2]: 37% (inactive)

N#Cc1ccc(CSc2nncn2-c2ccccc2)cc1
inhibition [1]: -2% | inhibition [2]: -5.5% (inactive)

Cc1sc2c(c1C)C1=NS(=O)(=O)CCN1C=N2
inhibition [1]: 10% | inhibition [2]: 88.5% (active)

c1coc(-c2nnc(-c3ccco3)nn2)c1
inhibition [1]: 34% | inhibition [2]: 0% (inactive)

CC(C)Sc1nc2ccccc2n1CN1CCN(c2ccccn2)CC1
inhibition [1]: 3% | inhibition [2]: 9% (inactive)

O=C(c1cc(-c2ccccc2)nn1-c1ccccc1)N(C1CC1)C1CCS(=O)(=O)C1 (stereo not drawn)
inhibition [1]: 2% | inhibition [2]: 7% (inactive)

CN(C)Cc1ccccc1C#N
inhibition [1]: 1% | inhibition [2]: -3.5% (inactive)

NC(=O)c1ccc(-c2ccccc2)o1
inhibition [1]: 40% | inhibition [2]: 20% (inactive)

Cc1ccc(C(=O)NCCN2C(=O)S/C(=C\c3ccc(F)cc3)C2=O)cc1NC(=O)c1ccco1
inhibition [1]: -9.5% | inhibition [2]: 6.5% (inactive)

Cc1cc(SCC(=O)O)n2c(nc3ccccc32)c1C#N
inhibition [1]: 1% | inhibition [2]: 20% (inactive)

Oc1c(C(c2ccccn2)N2CCN(c3ccc(F)cc3)CC2)cc(Cl)c2cccnc12 (stereo not drawn)
inhibition [1]: -13.5% | inhibition [2]: 0.5% (inactive)

CCn1c(-c2ccccc2)c(C(=O)CN2CCN(C)CC2)c2ccccc21
inhibition [1]: 2.5% | inhibition [2]: 38% (inactive)

FC(F)Oc1ccc(NC(=S)NNc2ccc(Cl)nn2)cc1
inhibition [1]: 28% | inhibition [2]: 104% (active)

FC(F)n1c(=S)[nH]c2ccccc21
inhibition [1]: 0.5% | inhibition [2]: 13.5% (inactive)

O=C(OCC1CCCCC1)c1n[nH]c2ccccc12
inhibition [1]: 12.5% | inhibition [2]: 30.5% (inactive)

CCn1c(=O)c(=O)[nH]c2cc(C(=O)Nc3ccccc3N3CCOCC3)ccc21
inhibition [1]: 19.5% | inhibition [2]: 16.5% (inactive)

CNC(C)c1ccccc1 (stereo not drawn)
inhibition [1]: -4.5% | inhibition [2]: -1.5% (inactive)

O=S(=O)(c1ccc(N=C=S)cc1)N1CCOCC1
inhibition [1]: -3% | inhibition [2]: 13% (inactive)

O=C(COc1ccccc1C(=O)NCc1ccccc1)Nc1cccc2nsnc12
inhibition [1]: 0% | inhibition [2]: 12% (inactive)

CC(=O)NCc1ccc(-c2csc(N)n2)o1
inhibition [1]: 17.5% | inhibition [2]: 92.5% (active)

COc1ccc2nc(NC(=O)c3ccco3)sc2c1
inhibition [1]: 14.5% | inhibition [2]: 19% (inactive)

N[C@@H](C(=O)N[C@@H]1C(=O)N2C(C(=O)O)=C(CSc3cn[nH]n3)CS[C@H]12)c1ccc(O)cc1 (tested in a mixture with another compound)
inhibition [1]: 6% | inhibition [2]: 93% (active)

CC(Sc1nnc(-c2ccccc2)o1)C(=O)N(C)c1ccccc1 (stereo not drawn)
inhibition [1]: 9% | inhibition [2]: 7% (inactive)

CC(OC(=O)c1ccc(NS(=O)(=O)c2cccs2)cc1)c1nc2scc(-c3cccs3)c2c(=O)[nH]1 (stereo not drawn)
inhibition [1]: 8.5% | inhibition [2]: 15.5% (inactive)

O=C(CSc1ncc(C(F)(F)F)cc1Cl)N1CCN(S(=O)(=O)c2ccccc2)CC1
inhibition [1]: -4% | inhibition [2]: 8.5% (inactive)

CS(=O)(=O)CCC1NC(=O)NC1=O (stereo not drawn)
inhibition [1]: 2.5% | inhibition [2]: 10.5% (inactive)
